An excerpt weighted towards active compounds, which were near 19% of everything screened.
KB-V1 MDR tox: KB-V1 MDR subline cytotoxicity; KB-V1 MDR cells viability, CellTiter-Glo, 72 h; Potency, µM (titrated, usually from 46.1 µM), usual class: cytotoxic; 400,000 compounds, 3.4% hits; further: nearly all actives have a fitted effect of over 60% in size
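Luminescent ATP read-out (CellTiter-Glo, 10 min) measures survival of drug-selected KB-V1 MDR cells after 72 h, 37 degrees C compound exposure. Medium: phenol-red-free DMEM, 10% FBS. Values from fitted concentration-response curves.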
TDP1 cell noCPT: qHTS for Inhibitors of human tyrosyl-DNA phosphodiesterase 1 (TDP1): qHTS in cells in absence of CPT; DT40 Tdp1-/- hTDP1 cells, no CPT, ATP luminescence, 48 h; Potency, µM (highest dose often 46.2 µM), for inactives: top-dose activity change, negative = growth inhibition, usual class: inhibitors; 420,000 compounds, 15% hits; further: nearly all actives have a fitted effect of over 55% in size
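Seeded 400 DT40-hTDP1 cells/well (vehicle DMSO, no 20 nM CPT); pinned compounds; ≥48 hr at 37 °C; CellTiter-Glo luminescence as viability measure.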
HT1080 IDH1KD tx: HT-1080 IDH1 knockdown cell toxicity (counter line). HT-1080 IDH1 knockdown viability, ATP luminescence, 48 h. Potency, µM (series often up to 46.1 µM), inactives show at the top dose activity, negative = toxicity, most hits filed as cytotoxic. 360,000 compounds, 2% hits. AID 686971;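 further: 0% = DMSO wells and -100% = cell-free medium wells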
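Luminescent ATP read-out (CellTiter-Glo, 10 min at room temperature) after 48 h compound exposure at 37 °C gave viability of IDH1-knockdown HT-1080 cells. Activity was normalised to DMSO and cell-free wells, then fitted as concentration-response curves.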
DT40 TDP1 CPT: DT40-hTDP1 cell growth loss with CPT; chicken DT40 Tdp1-/-;hTDP1 cells + 20 nM CPT, ATP luminescence, 48 h; Potency, µM (titrated, usually from 46.2 µM), for the others: at the top dose activity change, negative = growth inhibition, actives largely listed as inhibitors; 420,000 compounds, 12% hits; further: nearly all actives have a fitted effect of over 55% in size
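Cell growth measured by CellTiter-Glo luminescence after a minimum 48 h, 37 C compound exposure with 20 nM CPT in Tdp1-knockout DT40 cells stably expressing hTDP1, seeded 400/well; qHTS titration format.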
KB-3-1 cytotox: KB-3-1 parental cell cytotoxicity. KB-3-1 viability, CellTiter-Glo ATP luminescence, 72 h. 400,000 compounds, 1.4% hits. Potency, µM (series often up to 46.1 µM), usual class: cytotoxic; further: nearly all actives have a fitted effect of over 60% in size
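KB-3-1 parental drug-naive adenocarcinoma cells in DMEM/10% FBS, incubated 72 h at 37 C with pin-transferred compounds across a concentration series. Viability by CellTiter-Glo luminescence; concentration-response curves fitted after normalization.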
HT1080NT lethal: kills 2HG-producing HT-1080-NT fibrosarcoma cells | HT-1080-NT fibrosarcoma viability, CellTiter-Glo ATP luminescence, 48 h | Potency, µM (doses to about 46.1 µM), for the others: top-dose activity, negative = less viability, actives largely listed as cytotoxic | 360,000 compounds, 1.6% hits | AID 686970;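 further: NT is the 2HG producing partner of a matched IDH1 knockdown line; 0% = DMSO-treated cells and -100% = media-only wells without cells; nearly all actives have a fitted effect of over 55% in size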
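750 cells/well, RPMI + 5% FBS; 2 h settle, compound pin-transfer, 48 h at 37 degrees C. CellTiter-Glo 10 min RT, luminescence. Normalized to DMSO and media-only wells.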
An asterisk follows results filed as active; i = inactive; u = inconclusive; x = no result shown. The call rests on the fitted dose curve; in most records, active means well fitted curve in the direction sought with a large enough effect; inconclusive means small, poorly fitted or top-dose-only effect, or another doubt; inactive means no such curve, though single readings can be large; an effect the other way counts as inactive or inconclusive. Unless noted, on the % scale 0 is the no-effect control and ±100 the full control effect; potency means the concentration at half of the fitted maximal effect.

SMILES	KB-V1 MDR tox	TDP1 cell noCPT	HT1080 IDH1KD tx	DT40 TDP1 CPT	KB-3-1 cytotox	HT1080NT lethal
NC(=O)Nc1ccc(Cl)cc1	i	-16%	-1%	-9%	i	8%
CC(C)C1C(=O)N(Cc2cn(CCC3OCCCO3)nn2)CCS(=O)(=O)N1Cc1ccc(-c2ccncc2)cc1 (configuration not stated)	i	u	-6%	u	16µM*	-2%
COCCC(=O)N1CCC(Oc2ccc(C(=O)N3CCC[C@H]3CO)cc2)CC1	x	3%	27%	-22%	x	4%
CCOC(=O)c1ccc(CN(Cc2ccc(C)cc2)S(=O)(=O)c2ccc(NC(C)=O)cc2)cc1	x	15µM*	x	u	x	x
CCCCCCCCN1C(=O)[C@H](CC(=O)NCc2cccc3ccccc23)C[C@@]2(C(=O)OCC)CCC=C12	u	21µM*	u	u	i	u
O=C(NNC(=O)c1sc2ccccc2c1Cl)Nc1ccc(Cl)cc1	u	-3%	10%	-15%	i	16%
COc1ccccc1NC(=O)C(C)Nc1ccc(C)c(Cl)c1 (configuration not stated)	u	u	-6%	-15%	u	-18%
CC1C(=O)N(Cc2cn(CCC3OCCO3)nn2)CCS(=O)(=O)N1Cc1ccc(-c2ccncc2)cc1 (configuration not stated)	i	-1%	2%	-8%	i	-16%
CCCCN1CC(COCc2ccccc2)Oc2cccc(Oc3cc(C)c(C)c(C)c3)c2S1(=O)=O (configuration not stated)	i	5.2µM*	-7%	7.3µM*	i	-8%
O=C1C(Cl)=C(Nc2ccc(O)cc2)C(=O)c2ccccc21	u	u	16µM*	21µM*	u	6.5µM*
O=C(COc1ccccc1F)Nc1ccc(OCc2cc(=O)n3ccccc3n2)cc1	x	-10%	x	2%	x	x
COc1cc(/C=C(/C(=O)c2cccs2)c2nc3ccccc3[nH]2)ccc1O	16µM*	18µM*	5µM*	u	u	7.9µM*
CC(=O)c1cnn(-c2c(Cl)cc(Cl)cc2Cl)c1C	u	18µM*	-3%	16µM*	i	-4%
CCOc1ccc(N(CC(=O)Nc2cccc(F)c2)S(=O)(=O)c2c(C)noc2C)cc1	u	21µM*	u	u	21µM*	u
COc1ccc(OCC(=O)N2N=C(C)CC2(O)C(F)(F)F)cc1 (configuration not stated)	i	-14%	12%	-9%	i	7%
CC(C)Cn1c2c(c(O)c(C(=O)Nn3c(Cc4ccccc4)nc4ccccc4c3=O)c1=O)CCCC2	u	3.7µM*	-4%	5.2µM*	u	-3%
O=C(Nc1cc(C(=O)N2CCN(c3ccccc3)CC2)ccc1Cl)c1cccs1	8.2µM*	u	-8%	u	i	-3%
CCCSc1nc(-c2ccccc2)[nH]c1S(=O)(=O)c1ccc(C)cc1	i	18µM*	x	u	i	x
CCCN(CCC)C(=O)Cn1c(=O)n(-c2ccc(C)cc2)c(=O)c2ccc(C(=O)NCc3ccccc3Cl)cc21	i	u	x	u	i	x
CCOC(=O)Cc1c(C)nc2c(-c3ccc(Cl)cc3)c(C)[nH]n2c1=O	u	23µM*	10µM*	23µM*	u	13µM*
COCCCNc1ncnc2c1c(-c1ccccc1)cn2-c1ccc(C)c(Cl)c1	x	u	x	18µM*	x	x
CC1=CC=CC2=NC(=O)CC(C)(C(=O)N(CC(=O)NC3CCCC3)c3ccc(F)cc3)N12 (configuration not stated)	i	5%	24%	14%	i	7%
CCOC(=O)Cn1nnnc1CN(CCc1ccccc1)Cc1cc2cc(CC)ccc2[nH]c1=O	u	u	u	18µM*	i	8%
CCOC(=O)C1=C(C)N(C)C(C)=C(C(=O)OCC)C1c1ccc(C(=O)OC)cc1	u	15µM*	-20%	u	i	-4%
COc1ccc2c(c1)c1c(c(=O)n(Cc3ccccc3)c(=O)n1Cc1ccccc1)n2C	i	-1%	x	-17%	i	x
SMILES	KB-V1 MDR tox	TDP1 cell noCPT	HT1080 IDH1KD tx	DT40 TDP1 CPT	KB-3-1 cytotox	HT1080NT lethal
COc1cccc(C2c3c(oc4ccccc4c3=O)C(=O)N2CCCN2CCOCC2)c1 (configuration not stated)	i	-28%	-2%	u	i	-5%
CCCN1CCN(C(=O)Cn2c(-c3cccs3)cc3cc(F)ccc32)CC1	i	-70%	x	12µM*	i	x
CC(C)Nc1ncnc2c1ncn2[C@H]1CN(CCN2CCOCC2)C[C@@H](CO)O1	i	3%	u	10%	i	u
O=C(NC12CC3CC(CC(C3)C1)C2)OCCNC1CCCCC1	u	u	-15%	-23%	i	-17%
COc1ccc(C(=O)N=c2nc(-c3ccccc3)n(-c3ccccc3)s2)cc1	i	u	x	13µM*	i	x
CCOc1ccc(-n2c(=O)c3sccc3n(Cc3ccc(C)cc3)c2=O)cc1	i	u	-1%	u	i	0%
CCN(c1ccccc1)S(=O)(=O)c1ccc(Cl)c(NC(=O)CN2CCCCCC2)c1	21µM*	18µM*	u	21µM*	u	u
COc1ccccc1-n1cnc2c(c1=O)c1nc3ccccc3nc1n2CCc1ccccc1	i	16µM*	18%	21µM*	i	19%
CCn1c(=O)c2c(cnn2C)c2ccccc21	i	u	-1%	7.3µM*	i	-1%
Cc1nc(CSc2nnc3scc(-c4ccc(Cl)cc4)n23)cs1	u	u	4%	-21%	i	0%
Cc1ccc(C(=O)NCCN2CCC(n3c(=O)[nH]c4ccccc43)CC2)cc1	i	u	-10%	u	u	-3%
Cc1cccc(N2CCN(C(=O)CNC(=O)c3cccc([N+](=O)[O-])c3)CC2)c1C	u	18µM*	-9%	u	i	-15%
CCN(CC)c1ccc(/C=C/c2sc3ccccc3[n+]2CCCCI)cc1	u	0.45µM*	x	0.63µM*	u	x
CCCn1c(=O)c2ccccc2n2c(Sc3nnnn3-c3ccccc3)nnc12	i	23µM*	0%	u	i	-11%
O=C(NNc1nc2cc3c(cc2s1)OCO3)c1cccc(F)c1	i	u	-16%	u	u	1%
Cc1ccc(-n2c(SCc3ccc(C#N)cc3)nnc2-c2ccccn2)cc1	i	-20%	4%	-17%	i	8%
